The text below walks through data of PubChem BioAssay AID1159554 (Broad Institute, 2015).

Molecules are shown by their SMILES. The whole screen tested about 94,000 compounds, of which about 2,100 (2.2%) were called active. This is one part of a sample in which actives are shown more often than they occur. A number with no mark means an inactive call. Cut-off read from the data, not from the text of the source: active = activity change below about -80%; inconclusive = no clear call, values can overlap the other calls; inactive = above that.

This experiment can be described thus: Dd2 malaria parasite growth inhibition – SYBR Green fluorescence, single dose replicates, primary screen (AID 1159554). The note with it: P. falciparum Dd2 growth, 72 h, at 10 µM, active compounds read low.
For the compound `CCCNC(=O)N1CCC2(CC1)CN(Cc1ccccc1)[C@H](CO)c1[nH]c3cc(OC)ccc3c12`, the activity change was -59.4%. In the case of `C[C@H]1CN([C@@H](C)CO)C(=O)Cc2cc(NC(=O)Nc3ccc4c(c3)OCO4)ccc2O[C@H]1CN(C)Cc1ccc(C(=O)Nc2ccccc2N)cc1`, the activity change was -81.3% (active).

`C[C@@H]1CN([C@@H](C)CO)C(=O)c2cccc(NC(=O)c3cnccn3)c2O[C@H]1CN(C)Cc1ccc(-c2ccccc2)cc1`: the activity change was -64.1%. Take `CN1C(=O)c2cc(NC(=O)C3CCOCC3)ccc2OC[C@@H]2O[C@@H](CC(=O)NCC3CC3)CC[C@@H]21`: the activity change is 6.17%. In the case of `Cc1ccc(S(=O)(=O)N(C)C[C@H]2OCCCC[C@H](C)Oc3ccc(NC(=O)Cc4ccccc4)cc3C(=O)N([C@@H](C)CO)C[C@@H]2C)cc1` it was -81.9% (active); in that of `Cc1ccc(S(=O)(=O)Nc2ccc3c(c2)C(=O)N([C@H](C)CO)C[C@H](C)[C@H](CN(C)Cc2ccc(C(=O)Nc4ccccc4N)cc2)OCCCC[C@@H](C)O3)cc1`, -83.6% (active); in that of `COc1cccc(C#Cc2ccc([C@H]3[C@@H](CO)N(C(=O)c4ccccn4)[C@H]3C#N)cc2)c1`, -92% (active). In the case of `CNC(=O)C[C@@H]1CC[C@@H]2[C@@H](COc3ccc(NC(=O)c4ccc5c(c4)OCO5)cc3C(=O)N2C)O1` it was -13.2%; in that of `CO[C@H]1CN(C)C(=O)c2ccc(NC(=O)C3CC3)cc2OC[C@H](C)N(Cc2ccncc2)C[C@@H]1C`, -31.5%; in that of `Cc1ccc(S(=O)(=O)Nc2ccc3c(c2)CC(=O)N([C@H](C)CO)C[C@@H](C)[C@H](CN(C)Cc2ccc(C(F)(F)F)cc2)O3)cc1`, 32%. In the case of `COc1ccc(NC(=O)Nc2ccc3c(c2)[C@H]2C[C@H](CC(=O)NC4CCCC4)O[C@@H](CO)[C@H]2O3)cc1` it was 4.95%; in that of `Cc1noc(C)c1NC(=O)Nc1ccc2c(c1)C(=O)N([C@H](C)CO)C[C@H](C)[C@H](CN(C)Cc1ccc(Oc3ccccc3)cc1)O2`, -39.9%; in that of `O=C1CN(S(=O)(=O)Cc2ccccc2)C[C@@H]2[C@@H](c3ccc(C#Cc4ccccc4)cc3)[C@@H](CO)N12`, -68.4%. Turning to `O=C(NCCN1CCCCC1)[C@@H]1N[C@@H]2c3ccc(-c4ccccc4)c(=O)n3C[C@@H]2[C@H]1CO`, the activity change is 50.6%. In the case of `C[C@H](CO)N1C[C@H](C)[C@@H](CN(C)S(=O)(=O)c2cccc(F)c2)OCc2ccccc2-c2c(n(C)c3ccccc23)C1=O` it was -87.4% (active). Under `COc1ccc(NC(=O)N(C)C[C@H]2Oc3cc(C#CCN(C)C)ccc3S(=O)(=O)N([C@@H](C)CO)C[C@@H]2C)cc1` stands 7.25%; under `CC(C)CC#Cc1ccc2c(c1)O[C@H](CN(C)Cc1ccccc1F)[C@@H](C)CN([C@@H](C)CO)S2(=O)=O`, -84.7% (active). Regarding `COc1ccc(-c2cnc3c(c2)C(=O)N([C@H](C)CO)C[C@@H](C)[C@H](CN(C)C(=O)Cc2ccncc2)O3)cc1`, the activity change was -84.6% (active). For the compound `CO[C@@H]1CN(C)C(=O)c2cc(NS(=O)(=O)c3ccccc3)ccc2OC[C@@H](C)N(C(=O)NC(C)C)C[C@@H]1C`, the activity change is 20.8%.

Consider `COCC(=O)Nc1ccc2c(c1)C(=O)N(C)C[C@@H](OC)[C@@H](C)CN(C(=O)Cc1ccccn1)[C@@H](C)CO2`, for which the activity change is -33.6%. Under `CCS(=O)(=O)N1CCC2(CC1)CN(S(=O)(=O)c1ccc(C)cc1)[C@H](CO)c1[nH]c3cc(OC)ccc3c12` stands -53.4%; under `CC(C)NC(=O)Nc1ccc2c(c1)C(=O)N([C@H](C)CO)C[C@H](C)[C@H](CN(C)C(=O)Nc1ccc(C(F)(F)F)cc1)OCCCC[C@@H](C)O2`, 1.85%.

As to `C[C@H]1CCCCO[C@@H](CN(C)C(=O)Nc2ccccc2)[C@@H](C)CN([C@@H](C)CO)C(=O)c2cc(NC(=O)Nc3ccc(F)cc3)ccc2O1`, the activity change was -17.9%. With `COc1cccc(C#Cc2cnc3c(c2)C(=O)N([C@@H](C)CO)C[C@H](C)[C@@H](CN(C)C(=O)C2CCC2)O3)c1`, the activity change was -74.6%. In the case of `C[C@@H]1CN([C@H](C)CO)C(=O)Cc2cc(NC(=O)Nc3ccccc3)ccc2O[C@@H]1CN(C)Cc1ccc(C(F)(F)F)cc1` it was 2.2%; in that of `COc1ccc2c3c([nH]c2c1)[C@H](CO)N(Cc1nccs1)CC31CCN(Cc2cccnc2)CC1`, -58.7%. Take `C[C@@H]1CCCCO[C@@H](CN(C)S(=O)(=O)c2ccc(Cl)cc2)[C@H](C)CN([C@@H](C)CO)C(=O)c2cc(NC(=O)Cc3ccccc3)ccc2O1`: the activity change was -69%. In the case of `C[C@H](CO)N1C[C@H](C)[C@@H](CN(C)C(=O)C2CC2)Oc2cc(C#CC3CC3)ccc2S1(=O)=O`, the activity change was -9.49%. `C[C@@H]1CN([C@@H](C)CO)C(=O)c2cc(NS(=O)(=O)c3cccs3)ccc2O[C@@H](C)CCCCO[C@@H]1CN(C)C(=O)NC1CCCCC1`: the activity change was -14%.

As to `COc1ccc(C#Cc2cnc3c(c2)C(=O)N([C@H](C)CO)C[C@@H](C)[C@@H](CN(C)C(=O)CN(C)C)O3)cc1`, the activity change was -58.5%. Turning to `CCC(=O)N1C[C@H]2[C@@H](c3ccccc31)[C@H](CO)N2Cc1ccccc1F`, the activity change is 0.398%. As to `CCC(=O)N1C[C@H](C)[C@H](OC)CN(C)C(=O)c2ccc(NC(=O)Nc3cccc(F)c3)cc2OC[C@@H]1C`, the activity change was -41.8%.

`CCC(=O)N(C)C[C@H]1Oc2ncc(C#CC(C)C)cc2C(=O)N([C@@H](C)CO)C[C@H]1C`: the activity change is 34.1%.

For `C[C@@H]1CN([C@@H](C)CO)C(=O)c2cc(NC(=O)Cc3ccccc3)ccc2O[C@@H](C)CCCCO[C@H]1CN(C)C(=O)Nc1cccc2ccccc12`, the activity change is -86.1% (active).

Consider `CC(C)NC(=O)N(C)C[C@H]1OCCCC[C@@H](C)Oc2ccc(NC(=O)C3CCCCC3)cc2C(=O)N([C@H](C)CO)C[C@H]1C`, for which the activity change was -37.9%.

As for `Cc1ccccc1S(=O)(=O)N1CC(=O)N2[C@H](CO)[C@@H](c3ccc(C#Cc4ccccc4)cc3)[C@H]2C1`, the activity change was -22.9%. With `COc1ccc2c3c([nH]c2c1)[C@@H](CO)N(C(=O)NC(C)C)CC31CCN(C(=O)c2ccccn2)CC1`, the activity change is -13%. Under `CCC(=O)Nc1ccc2c(c1)OC[C@H](C)N(C(=O)Cc1cccnc1)C[C@@H](C)[C@@H](OC)CN(C)C2=O` stands 8.05%. Under `N#C[C@@H]1[C@H](c2ccccc2-c2ccccc2)[C@H](CO)N1c1ncc(-c2ccccc2)s1` stands -4.56%; under `CO[C@H]1CN(C)C(=O)c2ccc(NC(C)=O)cc2OC[C@@H](C)NC[C@H]1C`, 19.5%; under `CCCNC(=O)N1CC2(C1)CN(Cc1cccc(F)c1)[C@@H](CO)c1[nH]c3cc(OC)ccc3c12`, -63.2%. In the case of `Cc1noc(C)c1NC(=O)Nc1ccc2c(c1)CC(=O)N([C@@H](C)CO)C[C@@H](C)[C@H](CN(C)Cc1ccc(Oc3ccccc3)cc1)O2` it was -81.8% (active); in that of `O=C(NC1CCCCC1)N[C@H]1CC[C@H](CCNS(=O)(=O)c2ccc(F)cc2)O[C@H]1CO`, 24.8%; in that of `C[C@@H]1CN([C@H](C)CO)C(=O)c2cccc(NC(=O)c3cnccn3)c2O[C@@H]1CN(C)Cc1ccc(C(=O)Nc2ccccc2N)cc1`, -88.3% (active).

For the compound `COc1ccc2c3c(n(C)c2c1)[C@H](CO)NCC31CN(Cc2cc(F)ccc2F)C1`, the activity change was 23%. In the case of `O=C([C@@H]1[C@@H](CO)[C@@H]2Cn3c(ccc(-c4cncnc4)c3=O)[C@@H]2N1C(=O)C1CCC1)N1CCCCC1` it was 34%; in that of `C[C@@H]1CCCCO[C@@H](CN(C)S(=O)(=O)c2cn(C)cn2)[C@H](C)CN([C@@H](C)CO)C(=O)c2cc(NC(=O)Nc3ccccc3)ccc2O1`, -13.9%.

For the compound `CCC(=O)N1CC2(C1)CN(Cc1nccs1)[C@@H](CO)c1c2c2ccc(OC)cc2n1C`, the activity change was 3.74%. Consider `O=C(N[C@H]1CC[C@@H](CCNS(=O)(=O)Cc2ccccc2)O[C@H]1CO)c1ccccc1F`, for which the activity change was -32.4%.

For the compound `C[C@H](O)C#Cc1cnc2c(c1)C(=O)N([C@@H](C)CO)C[C@H](C)[C@@H](CN(C)C(=O)c1ccccc1)O2`, the activity change was 20.4%.

In the case of `C[C@@H]1CCCCO[C@H](CN(C)S(=O)(=O)c2cccs2)[C@@H](C)CN([C@@H](C)CO)C(=O)c2cc(NC(=O)NC3CCCCC3)ccc2O1`, the activity change was -76%. With `CCCNC(=O)[C@@H]1[C@@H](CO)[C@@H]2Cn3c(ccc(-c4cccc(OC)c4)c3=O)[C@H]1N2C(=O)NCCC`, the activity change was 8.98%.

Regarding `CC(=O)N(C)C[C@H]1Oc2cc(C#Cc3ccccc3F)ccc2S(=O)(=O)N([C@@H](C)CO)C[C@H]1C`, the activity change was -22.1%. Consider `C/C=C/c1ccc([C@@H]2[C@H](CO)N(CC3CCCC3)C23CN(C(=O)CC)C3)cc1`, for which the activity change is -53.8%. For the compound `Cc1nc(N2[C@H](CO)[C@H](c3ccccc3)[C@H]2CNCC2CCCCC2)sc1C`, the activity change is -96.4% (active). For the compound `O=C(C[C@@H]1CC[C@@H]2[C@H](COC[C@H](O)CN2S(=O)(=O)c2ccccc2F)O1)NCc1ccccc1F`, the activity change was 0.606%. In the case of `C[C@H]1CN([C@@H](C)CO)C(=O)c2cccc(NC(=O)c3ccc(-c4nccs4)cc3)c2O[C@H]1CN(C)Cc1ccc(C(=O)O)cc1` it was 24%; in that of `CO[C@H](CN(C)C(=O)c1ccc2c(c1)OCO2)[C@H](C)CN([C@@H](C)CO)S(=O)(=O)c1ccc(Cl)cc1`, 10.7%; in that of `CN1C(=O)c2cc(NC(=O)c3cccc(F)c3)ccc2OC[C@H]2O[C@@H](CC(=O)NCc3ccccc3Cl)CC[C@@H]21`, -47.4%. Take `CN(C)CC#Cc1ccc([C@@H]2[C@H](CO)N3CCCCN(C(=O)Nc4ccc(F)cc4)C[C@@H]23)cc1`: the activity change is -18.7%.

With `CC(C)CC#Cc1ccc([C@@H]2[C@@H](CO)N3C(=O)CN(C(=O)Nc4ccc(F)cc4)C[C@H]23)cc1`, the activity change was -28.4%.

`CO[C@@H]1CN(C)C(=O)c2ccc(NS(C)(=O)=O)cc2OC[C@@H](C)N(C(=O)CC2CC2)C[C@@H]1C`: the activity change is 16.2%. In the case of `COc1ccc(CN(C)C[C@H]2Oc3ccc(NS(=O)(=O)c4ccc(Cl)cc4)cc3CC(=O)N([C@@H](C)CO)C[C@H]2C)cc1` it was 12.9%; in that of `CCCN(C)C[C@H]1OCCCC[C@H](C)Oc2ccc(NS(=O)(=O)c3ccc(C)cc3)cc2C(=O)N([C@@H](C)CO)C[C@H]1C`, -65.3%; in that of `COc1cccc(-c2ccc([C@@H]3[C@@H](C#N)N(C(=O)c4ccccn4)[C@H]3CO)cc2)c1`, -35.5%.

With `CCCN1C[C@@H](C)[C@@H](OC)CN(C)C(=O)c2ccc(NC(=O)c3ccc(F)cc3)cc2OC[C@@H]1C`, the activity change was -14.3%.

Consider `COc1ccc2c3c([nH]c2c1)[C@@H](CO)N(C(C)=O)CC31CCN(Cc2ccccc2Cl)CC1`, for which the activity change is -38.2%.
